Data from PubChem BioAssay (NCI).
This is part of a sample that, as a whole, favours compounds with a hit. Of some 79,000 tested, about 15% had one in any assay. Unmarked numbers belong to inactive results. Active and inactive are the calls of the source. Cut-off read from the data, not from the text of the source: active = growth inhibition above about 70%; inactive = the rest.

Assay: NCI Yeast Anticancer Drug Screen. Data for the rad18 strain (AID 177)
Conditions: S. cerevisiae rad18 mutant growth inhibition, stronger effect = higher value
Protocol: Growth inhibition of yeast strains with defined genetic alterations is measured as a screen for potential anti-cancer activity. Selected strains with alterations in DNA damage repair or cell cycle control were exposed to compounds and growth inhibition was measured relative to vehicle treated controls. The strain used in this assay is rad18

SMILES | growth inhibition (at 1.2 µM) [%] | growth inhibition (at 3.7 µM) | growth inhibition (at 11.0 µM) | growth inhibition (at 33.0 µM) | growth inhibition (at 100.0 µM)
CN(NC(=O)/C(=C/c1ccc(O)cc1)NC(=O)c1ccccc1)c1ccnc2cc(Cl)ccc12 | 1 | 7% | 45% | 78% (active) | 87% (active)
Nc1cc(S(N)(=O)=O)ccc1SSc1ccc(S(N)(=O)=O)cc1N | -14 | 7% | 28% | 52% | 78% (active)
Cc1ccc2c(ccc(/C=C/c3ccc(O)c4ncccc34)[n+]2C)c1 | 17 | 31% | 80% (active) | 91% (active) | 63%
CN(C)CCNc1cccc2sc3ccc(O)cc3c(=O)c12 | -2 | -2% | -1% | 1% | 5%
O=C(/C=C/c1cccc(Br)c1)c1ccc(Cl)cc1 | -37 | -13% | 30% | 61% | 84% (active)
BrCc1ccccc1C(c1ccccc1)c1ccccc1 | 25 | 89% (active) | 96% (active) | 97% (active) | 96% (active)
[Pt].c1ccc(P(CCP(c2ccccc2)c2ccccc2)CCP(c2ccccc2)c2ccccc2)cc1 | -33 | 6% | 20% | 94% (active) | 83% (active)
COc1cc(N)ccc1Nc1c2ccccc2nc2ccccc12 | -2 | -11% | -4% | 7% | 82% (active)
